From PubChem
GLP-1R inv ag: qHTS of GLP-1 Receptor Inverse Agonists (Inhibition Mode); HEK293 GLP-1R CRE-luciferase, luminescence, 24 h; GLP-1R form is constitutively active; Potency, µM (titrated, usually from 38.3 µM), without a hit: at the top dose activity change, negative = inhibition, hits mostly inhibitors; 410,000 tested, 1.6% active; Glucagon-like peptide 1 receptor (Homo sapiens), P43220; note: % is set by controls: 0 for no effect and ±100 for the full control effect; nearly all actives have a fitted effect of over 55% in size
Target sequence (P43220 whole entry, looked up): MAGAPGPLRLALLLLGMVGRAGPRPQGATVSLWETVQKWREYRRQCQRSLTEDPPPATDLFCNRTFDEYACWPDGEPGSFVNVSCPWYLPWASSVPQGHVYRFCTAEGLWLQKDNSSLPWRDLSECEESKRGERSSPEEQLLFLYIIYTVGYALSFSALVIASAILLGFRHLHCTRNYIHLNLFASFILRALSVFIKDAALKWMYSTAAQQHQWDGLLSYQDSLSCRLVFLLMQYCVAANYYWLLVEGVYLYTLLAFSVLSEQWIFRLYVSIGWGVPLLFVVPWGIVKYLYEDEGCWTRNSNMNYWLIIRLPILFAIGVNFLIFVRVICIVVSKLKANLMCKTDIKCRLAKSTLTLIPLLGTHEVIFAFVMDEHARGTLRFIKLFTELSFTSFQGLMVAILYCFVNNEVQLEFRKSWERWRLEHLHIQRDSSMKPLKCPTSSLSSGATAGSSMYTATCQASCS
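Stable HEK293 clone (constitutively active GLP-1R + cAMP-response luciferase); 200 cells/uL plated, 12 h pre-culture, compound 24 hr, 37 deg C/5% CO2; detection reagent 12 min RT; luminescence.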
ATXN2 expr inh: Primary qHTS for Inhibitors of ATXN expression. 360,000 tested, 0.72% active. Potency, µM (top dose mostly 57 µM), without a hit: top-dose activity change, negative = inhibition, actives largely listed as inhibitors. HEK-293 ATXN2-luciferase reporter, luminescence, 24 h; note: % is set by controls: 0 for no effect and ±100 for the full control effect; nearly all actives have a fitted effect of over 55% in size
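ATXN2-luciferase reporter cells (luciferase flanked by upstream and downstream ATXN2 gene portions) were treated 24 h at 37 °C with compounds at up to 57 uM. SteadyGlo luminescence gave expression; GF-AFC fluorescence gave viability.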
TGFb SMAD3 inh: qHTS for Inhibitors of TGF-b; HepG2 CAGA-GFP TGF-b/SMAD3 reporter, GFP fluorescence, 18 h; TGF-beta stimulated, 500 pg/mL final; Potency, µM (series often up to 46.1 µM), for inactives: at the top dose activity, negative = inhibition, usual class: inhibitors; 410,000 tested, 1.2% active; note: % is set by controls: 0 for no effect and ±100 for the full control effect; nearly all actives have a fitted effect of over 65% in size
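TGF-beta reporter screen: HEPG2 CAGA-GFP, 1% FBS, 500 pg/mL TGF-beta final, 18 h; per-cell GFP summed per well; curves fitted and categorized by class.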
GLP1R ag: qHTS of GLP-1 Receptor Agonists | AID 624172, 2012 | HEK293 GLP-1R CRE-luciferase, luminescence, 4-6 h; cells express a hypersensitive GLP-1R form | Potency, µM (series often up to 45.6 µM), for the others: at the highest dose activation, hits mostly activators | 380,000 tested, 0.007% active; note: % of control where 0% means no effect
S2 tox: Viability Counterscreen for Primary qHTS for Inhibitors of ATXN expression; S2 cells (HEK-293 line with an ATXN2-luciferase reporter) viability, CellTiter-Fluor protease fluorescence, 24 h; Potency, µM (doses to about 56.7 µM), usual class: cytotoxic; 400,000 tested, 0.49% active; note: nearly all actives have a fitted effect of over 40% in size
HepG2 tox-1: qHTS for Inhibitors of TGF-b: Cytotox Counterscreen; HepG2 CAGA-GFP viability, ATP luminescence, 18 h; 410,000 tested, 0.76% active; AID 588856, 2011; Potency, µM (doses to about 46.1 µM), without a hit: top-dose activity change, negative = cytotoxicity, hits mostly cytotoxic
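CellTiter-Glo luminescence gave cytotoxicity after 18 hours at 37 degrees C. The cells were HepG2 CAGA-GFP in 1% FBS DMEM, stimulated with 500 pg/mL TGF-beta after compound addition. %Activity was normalised to no-cell wells (complete cell-killing) and DMSO (no toxicity), and curves were fitted and classified.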
TGFb confirm: qHTS for Inhibitors of TGF-b: Confirmation of Cherry Picks | shares compounds with TGFb SMAD3 inh | HepG2 CAGA-GFP TGF-b reporter, GFP fluorescence, 18 h; cells stimulated with TGF-beta, 500 pg/mL | Potency, µM (highest dose often 46.1 µM), inactives show at the highest dose activity, negative = inhibition, most hits filed as inhibitors | 1,600 tested, 63% active | AID 720534, 2013; note: % is set by controls: 0 for no effect and ±100 for the full control effect; nearly all actives have a fitted effect of over 65% in size
HepG2 tox-2: qHTS for Inhibitors of TGF-b: Cytotox Counterscreen for Cherry Picks; shares compounds with TGFb SMAD3 inh; HepG2 CAGA-GFP viability, ATP luminescence, 18 h; cells stimulated with TGF-beta, 500 pg/mL; Potency, µM (titrated, usually from 46.1 µM), without a hit: at the top dose activity, negative = cytotoxicity, hits mostly inhibitors; 1,600 tested, 27% active; AID 720535, 2013; note: % is set by controls: 0 for no effect and ±100 for the full control effect; nearly all actives have a fitted effect of over 70% in size
TGFb CCL64 inh: qHTS for Inhibitors of TGF-b: CCL64 Cells Orthogonal Assay for Cherry Picks; shares compounds with TGFb SMAD3 inh; Potency, µM (doses to about 46.1 µM), inactives show at the top dose activity, negative = inhibition, usual class: inhibitors; CCL64 CAGA-GFP reporter, TGF-b stimulated, GFP fluorescence, 18 h; 1,600 tested, 41% active; AID 720536, 2013; note: nearly all actives have a fitted effect of over 65% in size
COP TGFb inh: qHTS for Inhibitors of TGF-b: Hit Validation in HepG2 Cells using COP promoter; shares compounds with TGFb SMAD3 inh; HepG2 COP-GFP TGF-b reporter, GFP fluorescence, 18 h; cells stimulated by added recombinant TGF-beta; Potency, µM (top dose mostly 46.1 µM), inactives show at the highest dose activity, negative = inhibition, hits mostly inhibitors; 1,600 tested, 3% active; note: nearly all actives have a fitted effect of over 70% in size
Starred values were filed as active, the others as inactive; i = inactive; ? = inconclusive; . = no result given; [ ] = remark or other dose. Rows were chosen to be rich in hits. Some 3.7% of all compounds tested hit in one or more screens of this group. Calls come from the whole dose curve; as a rule, active = well fitted curve in the direction sought with a large enough effect; inconclusive = small, poorly fitted or top-dose-only effect, or another doubt; inactive = no such curve, though single readings can be large; an effect the other way counts as inactive or inconclusive. Potency is the fitted concentration of half-maximal effect.

SMILES | GLP-1R inv ag | ATXN2 expr inh | TGFb SMAD3 inh | GLP1R ag | S2 tox | HepG2 tox-1 | TGFb confirm | HepG2 tox-2 | TGFb CCL64 inh | COP TGFb inh
COc1ccccc1Cc1c(-c2ccco2)nc2c(C)cc(Br)cn12 | ? | 8.91µM* | 8.91µM* | -4.6% | ? | -86.9% | 7.31µM* | 9.2µM* | 4.61µM* | ?
O=[N+]([O-])c1ccc2nc(CO)[nH]c2c1 | . | . | -15.2% | . | . | -22.3% | . | . | . | .
C=CCOC(/C=C/c1ccccc1)CC (stereo not drawn) | . | . | ? | . | . | -10.8% | . | . | . | .
CCOC(=O)C1=C[C@@H](C(C)(C)C)N(S(=O)(=O)c2ccc([N+](=O)[O-])cc2)[C@H]1c1ccccc1 | ? | -20.2% | ? | -6.4% | i | -14.6% | ? | -3.2% | ? | -0.5%
NC(=O)CC(NC(=O)Cc1cccc2ccccc12)c1ccc(N2CCc3ccccc3C2)c([N+](=O)[O-])c1 (stereo not drawn) | -48.2% | ? | 12.6µM* | 2.4% | 35.5µM* | -24.6% | ? | ? | ? | 45.3%
C=CCc1cc(Cl)ccc1OCCNCCOC | ? | -19.5%[11.3 µM] | 1.2% | 1.9% | i | -8.4% | . | . | . | .
CC(C)C[C@@H](CN1CCCC1CN1C(=S)NC[C@@H]1Cc1ccc(O)cc1)N1C[C@H](Cc2ccc(O)cc2)N(CC2CCCCC2)C1=S (stereo partly drawn) | 11.2µM* | ? | 10µM* | -1.3% | ? | -99.5% | 8.2µM* | ? | ? | ?
CC(C)C[C@H]1CNC(=S)N1CC1CCCN1C[C@H](Cc1ccccc1)N1C[C@H](Cc2ccc(O)cc2)N(CC2CCCCC2)C1=S (stereo partly drawn) | ? | -17.1% | 8.91µM* | 1.6% | i | -6.7% | 6.51µM* | -19.7% | 20.6µM* | 29.1%
COc1ccc(CC2C(=O)NC(C)C(=O)N(C)C3Cc4ccc(cc4)Oc4cc(ccc4O)CC(C(=O)NC(C)C(=O)NC(C)C(=O)N2C)N(C)C3=O)cc1 (stereo not drawn) | ? | 0.238µM* | -106.7% | -15.9% | 0.0597µM* | 10.9% | 0.0184µM* | 0.206µM* | 0.0206µM* | -7.9%
N#CC(c1ccc(Cl)cc1)c1ccc2c(C(F)(F)F)cc(C(F)(F)F)nc2n1 (stereo not drawn) | 7.08µM* | 0.708µM* | 3.55µM* | 0.2% | 2µM* | -38.1% | 5.17µM* | 6.51µM* | 1.46µM* | 102.8%
CCOc1ccc(NC(=O)CSc2ncc(-c3ccc(F)cc3)n2Cc2ccco2)cc1 | ? | -23.8% | 15.8µM* | 8.6% | i | -24.7% | 25.9µM* | ? | ? | 38.7%
O=Nc1ccc(NOC(=O)c2ccccc2Br)cc1 | 5.5% | 7.7% | -4.5% | 15.5% | i | -3.4% | . | . | . | .
Cc1ccc(Nc2sc(C(=O)c3ccccc3)c(N)c2C(=O)Nc2ccc(Cl)cc2)cc1 | ? | ? | ? | . | ? | -34.4% | . | . | . | .
Oc1c(C(c2ccccc2Cl)N2CCCC2)ccc2cccnc12 (stereo not drawn) | 3.55µM* | . | 0.447µM* | -3.5% | i | -63.9% | ? | ? | ? | -19.8%
CC(C)(C)C(=O)/C(=C/c1ccc(Cl)cc1)n1cncn1 | 3.98µM* | . | 10µM* | -4.0% | 10µM* | -115.4% | 20.6µM* | ? | ? | 65.0%
Cc1csc2c(N3CCN(C(=O)c4ccc(C(C)(C)C)cc4)CC3)ncnc12 | ? | . | 11.2µM* | 19.1% | i | -37.7% | 9.2µM* | -21.0% | ? | 11.2%
COc1ccc(NC(=S)N(CCCN2CCC(C)CC2)Cc2cccs2)cc1Cl | ? | -36.4% | ? | 9.3% | ? | -27.3% | . | . | . | .
O=c1cc(NS(=O)(=O)c2ccccc2)nc(SCc2ccc(Cl)cc2)[nH]1 | ? | 3.1% | 3.98µM* | 1.5% | ? | -49.8% | ? | -23.9% | 18.4µM* | 4.2%
Cc1ccc(-c2ccc(SCC(=O)Nc3ccc4c(c3)OCCO4)nn2)cc1 | 0.3% | 34.3% | 3.16µM* | 2.1% | ? | -20.5% | 20.6µM* | 3.1% | 7.9% | -6.5%
COc1ccccc1N1CCN(c2ncnc3c2c(-c2ccccc2)cn3-c2cccc(C)c2)CC1 | 10.7% | . | -1.4% | . | . | 4.3% | . | . | . | .
NCCCNc1nc(N)c([N+](=O)[O-])c(NC2CCCCC2)n1 | ? | . | 5.01µM* | -9.1% | i | -32.2% | 4.61µM* | ? | 5.8µM* | 94.3%
